In all, about 360,000 compounds went through this assay and about 3,800 (1.1%) were called active. The list comes from a sample in which actives are over-represented; it also holds similar structures and randomly drawn compounds. Values without a mark were called inactive.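 How the source made its calls: active means compounds causing at least 50% loss of cell viability in the single-dose screen, relative to plate controls; inactive means the rest.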
Assay: viability loss with TRAIL in NB7+C8 cells, primary screen, TRAIL sensitizer project, cell-based, ATPlite luminescence (AID 624354)
Settings: at 10 µM, stronger effect = higher value
In the case of `Cn1c(=NC(=O)c2ccco2)sc2cccc(F)c21`, the inhibition (viability loss, TRAIL sensitization) was 47.7%. `O=C(CSc1c2c(nc3ccc(Cl)cc13)CCCC2)NCc1ccco1` gave an inhibition (viability loss, TRAIL sensitization) of 7.83%. Work on `COc1ccc2c(c1)cc1n2CCN=C1NN` yielded an inhibition (viability loss, TRAIL sensitization) of 6.58%. In the case of `COc1ccc(-c2cn3ccsc3n2)cc1`, the inhibition (viability loss, TRAIL sensitization) was 54.1% (active). With `O=c1oc(/C=C/c2ccccc2)nc2ccccc12` the inhibition (viability loss, TRAIL sensitization) was 77.8% (active). `Cc1cc(O)ccc1NC1=CC(=O)CC(C)(C)C1` showed an inhibition (viability loss, TRAIL sensitization) of 1.23%. With `CCOC(=O)C1CCN(C(=O)C2CCN(S(=O)(=O)CC)CC2)CC1` the inhibition (viability loss, TRAIL sensitization) was -7.6%. `COC(=O)[C@]12CCCCC=C1N(Cc1cccc3ccccc13)C(=O)[C@H](CC(=O)N1CCOCC1)C2` gave an inhibition (viability loss, TRAIL sensitization) of -17.8%. With `Cc1ccccc1C(=O)NNC(=O)CN1C(=O)c2ccccc2C1=O` the inhibition (viability loss, TRAIL sensitization) was -2.34%. Compound `O=C(Nc1ccc(Cl)cc1)c1cccc(OC(=S)N2CCOCC2)c1` has an inhibition (viability loss, TRAIL sensitization) of 12.3%. With `CCCCC(=O)Nc1cc(C)c2c(=O)oc3ccccc3c2n1` the inhibition (viability loss, TRAIL sensitization) was 58.6% (active). In the case of `COc1ccc(N2CCN(C(=O)C3CCN(S(=O)(=O)c4ccc(C)cc4)CC3)CC2)cc1`, the inhibition (viability loss, TRAIL sensitization) was -4.63%. Work on `CCN(CC)CCNC(=O)C1c2ccccc2C(=O)N(C)C1c1cn(C)c2ccccc12` (stereo unspecified) yielded an inhibition (viability loss, TRAIL sensitization) of 14.1%. In the case of `O=C(CN1CCc2cc3c(cc2C1)OCCCO3)Nc1ccccc1`, the inhibition (viability loss, TRAIL sensitization) was -22%. In the case of `Cc1nc(-c2ccc(NC(=O)c3cccs3)cc2)cs1`, the inhibition (viability loss, TRAIL sensitization) was 81% (active). For `CCCCC(O)(CCCC)C(=O)NN(C(=O)CCl)c1ccccc1`, the inhibition (viability loss, TRAIL sensitization) was 82.8% (active). Work on `Cc1ccc(S(=O)(=O)N(C)C)cc1NC(=O)c1ccc(-n2cncn2)c([N+](=O)[O-])c1` yielded an inhibition (viability loss, TRAIL sensitization) of -6.94%. `CC1CN(S(=O)(=O)c2ccccc2)C(C)CN1S(=O)(=O)c1ccccc1` (stereo unspecified) showed an inhibition (viability loss, TRAIL sensitization) of 7.64%. For `COc1cccc(-c2nc3cc(C)ccc3o2)c1`, the inhibition (viability loss, TRAIL sensitization) was 52.6% (active). For `O=c1c2c(nc3cc(-c4cccc(Cl)c4)[nH]n13)CCCC2`, the inhibition (viability loss, TRAIL sensitization) was 63.1% (active). For `O=C(CCc1ccccc1)NCCc1cccs1`, the inhibition (viability loss, TRAIL sensitization) was -4.77%. Compound `O=C(NCc1ccccn1)[C@@H]1CCCN1C(=O)[C@@H]1CCCN1C(=O)c1ccccc1` has an inhibition (viability loss, TRAIL sensitization) of -14%. `CCOc1ccc2nc(N3CCCN(C(=O)Nc4ccccc4C)CC3)c(C#N)cc2c1` gave an inhibition (viability loss, TRAIL sensitization) of 4.35%. `CC(C)Cn1c(N)c(C(=O)COC(=O)CN2C(=O)C3CC=CCC3C2=O)c(=O)n(C)c1=O` (stereo unspecified) gave an inhibition (viability loss, TRAIL sensitization) of 13.4%. For `COC(=O)[C@@]12C[C@@H](CC(=O)N3CCCCC3)C(=O)N(Cc3ccc4c(c3)OCO4)C1=CCC(C)(C)C2`, the inhibition (viability loss, TRAIL sensitization) was -12.6%. In the case of `Cc1nc(NC(=O)c2ccc3c(c2)OCCO3)ccc1Br`, the inhibition (viability loss, TRAIL sensitization) was 21.7%. With `COc1cccc(C(=O)N/N=C(\C)c2cccc(NC(=O)c3ccc(F)cc3)c2)c1OC` the inhibition (viability loss, TRAIL sensitization) was 16.9%. With `Cc1cccc(CS(=O)(=O)c2ncc(Cl)c(C(=O)Nc3ccc(F)cc3)n2)c1` the inhibition (viability loss, TRAIL sensitization) was 36%. With `O=C(N/N=C/c1cc([N+](=O)[O-])ccc1O)/C(=C\c1cccs1)NC(=O)c1ccccc1` the inhibition (viability loss, TRAIL sensitization) was 41.5%. Compound `COc1ccc(NS(=O)(=O)c2ccc(C)c(C(=O)N(C)Cc3ccc(OC)cc3OC)c2)cc1` has an inhibition (viability loss, TRAIL sensitization) of 17.8%. `CC(=O)N1CCCc2cc(S(=O)(=O)N3CCCC(C(=O)N4CCN(c5cccc(Cl)c5)CC4)C3)ccc21` (stereo unspecified) gave an inhibition (viability loss, TRAIL sensitization) of 35.8%. With `CCN(C(=O)COc1cccnc1[N+](=O)[O-])C1CCS(=O)(=O)C1` (stereo unspecified) the inhibition (viability loss, TRAIL sensitization) was -20.2%. Work on `CC(=O)Nc1ccc(C(=O)NNC(=O)CCCCC(=O)NNC(=O)c2ccc(NC(C)=O)cc2)cc1` yielded an inhibition (viability loss, TRAIL sensitization) of -1.99%. `FC(F)(F)c1ccc2nnc(-c3c(Cl)cccc3Cl)n2c1` showed an inhibition (viability loss, TRAIL sensitization) of 24.4%. In the case of `CC(=O)OCC(C)n1c(=O)c2ccccc2n1C(C)=O` (stereo unspecified), the inhibition (viability loss, TRAIL sensitization) was -3.49%. For `CS(=O)(=O)N(CC(=O)N1CCN(c2ccc(F)cc2)CC1)C1CCCCC1`, the inhibition (viability loss, TRAIL sensitization) was -11.1%. `Cc1ccc(OCCCC(=O)Nc2ccc3c(c2)OCCO3)cc1` showed an inhibition (viability loss, TRAIL sensitization) of -4.22%. In the case of `COC(C(=O)Nc1ccc(S(=O)(=O)Nc2ccc(C)c(C)c2)cc1)c1ccccc1` (stereo unspecified), the inhibition (viability loss, TRAIL sensitization) was 5.37%. `CCCNC(=O)C1(C)CCN1C(=O)Cc1ccc(-c2ccccc2)cc1` (stereo unspecified) gave an inhibition (viability loss, TRAIL sensitization) of 5.54%. Compound `CC1(C(=O)NS(=O)(=O)C2CC2)CCCN(C(=O)CSc2ccccc2)C1` (stereo unspecified) has an inhibition (viability loss, TRAIL sensitization) of -10.3%. In the case of `O=C(c1cccs1)N1C[C@H](n2cc(C3CC3)nn2)[C@@H](O)C[C@@H]1c1ccccc1`, the inhibition (viability loss, TRAIL sensitization) was -1.93%. With `COc1cc2c(cc1OC)C(C)N(S(=O)(=O)c1cnc(Cl)c(Cl)c1)CC2` (stereo unspecified) the inhibition (viability loss, TRAIL sensitization) was 75.2% (active). `COc1ccc([C@H]2CC(=O)C[C@@H](CCn3cc(CC4CCCC4)nn3)O2)cc1` showed an inhibition (viability loss, TRAIL sensitization) of 6.31%. With `CCCn1nc(Oc2nc(NC(C)C)nc(N(C)C)n2)ccc1=O` the inhibition (viability loss, TRAIL sensitization) was -7.89%. With `CCOc1ccc(NC(=O)N(CCC(C)C)C(C)c2ccco2)cc1` (stereo unspecified) the inhibition (viability loss, TRAIL sensitization) was -2%. In the case of `COc1ccc(CC(N)c2csc(NC(=O)NC(c3ccccc3)c3ccccc3)n2)cc1` (stereo unspecified), the inhibition (viability loss, TRAIL sensitization) was 44.6%.

Source: PubChem BioAssay AID624354 (Sanford-Burnham Center for Chemical Genomics, 2012)
